Counter-ions that a name gives are not always drawn.

This test deals with Ruminococcus gnavus DSM 108212. As to the kind of experiment: growth (OD595) fold change vs plate DMSO controls (fold change (ratio)); higher = more growth. The note with it: incubation time: 27 h, anaerobic, 37 °C. The procedure, abridged: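 The 96-well mGAM cultures had been kept anaerobic for 27 h at 37 °C before being shaken and read at 595 nm. Blank subtraction, compound background correction with 20 µM compound solutions in water, and a calibration factor of 5 turned the readings into OD. Growth is given as the fold change versus the median of plate DMSO controls. Fold changes above 1.5 were set to NA, and the values are means of 2 biological replicates.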
In the case of `CC(C)COCC(CN(Cc1ccccc1)c1ccccc1)N1CCCC1` (centres undefined) [Bepridil hydrochloride] (20 µM), the growth came to 0.654.
Consider `C[C@@H]1C[C@H]2[C@@H]3CCC4=CC(=O)C=C[C@]4(C)[C@@]3(Cl)[C@@H](O)C[C@]2(C)[C@@]1(OC(=O)c1ccco1)C(=O)CCl` [Mometasone furoate] (20 µM), for which the growth turned out to be 1.04.
Turning to `c1ccc(-c2ccc(C(c3ccccc3)n3ccnc3)cc2)cc1` (centres undefined) [Bifonazole] (20 µM), the growth was found to be 0.817.
Under `Cc1ncc([N+](=O)[O-])n1CC(C)O` (centres undefined) [Secnidazole] (20 µM) stands 0.0442; under `CC(=O)[C@H]1CC[C@H]2[C@@H]3C[C@H](C)C4=CC(=O)CC[C@]4(C)[C@H]3[C@@H](O)C[C@]12C` [Medrysone] (20 µM), 1.03.
For the compound `Cc1ccc(C(=O)c2ccc(CC(=O)O)n2C)cc1` [Tolmetin sodium salt dihydrate] (20 µM), the growth is 0.976.
Then `COCCOC(=O)C1=C(C)NC(C)=C(C(=O)OC(C)C)C1c1cccc([N+](=O)[O-])c1` (centres undefined) [Nimodipine] (20 µM), with 0.991; and `CCCCCCCCCCCCCCCCCCCCCC(=O)Nc1ccn([C@@H]2O[C@H](CO)[C@@H](O)[C@@H]2O)c(=O)n1` [Enocitabine] (20 µM), with 0.975; and `CCN(CCCc1ccccc1)CCCc1ccccc1` [Alverine citrate salt] (20 µM), with 0.708.
Consider `CN(C)CCCC1(c2ccc(F)cc2)OCc2cc(C#N)ccc21` (centres undefined) [Citalopram hydrobromide] (20 µM), for which the growth turned out to be 1.08.
Turning to `O=C1Nc2ccc(Cl)cc2[C@@](C#CC2CC2)(C(F)(F)F)O1` [Efavirenz] (20 µM), the growth is 1.22.
Take `O=C1NS(=O)(=O)c2ccccc21` [Saccharin] (50 µM): the growth was found to be 1.11.
In the case of `O=C(O)CCCC[C@@H]1SC[C@@H]2NC(=O)N[C@@H]21` [Biotin] (20 µM), the growth was 1.12.
Regarding `CC(C)(C(=O)O)c1ccc(C(O)CCCN2CCC(C(O)(c3ccccc3)c3ccccc3)CC2)cc1` (centres undefined) [Fexofenadine hydrochloride] (20 µM), the growth is 1.19.
On to `CC(C)[C@H]1CC[C@H](C(=O)N[C@H](Cc2ccccc2)C(=O)O)CC1` [Nateglinide] (20 µM), for which the growth came out at 0.903.
Consider `COc1ccc(CNc2nc(N3CCC[C@H]3CO)ncc2C(=O)NCc2ncccn2)cc1Cl` [Avanafil] (20 µM), for which the growth was 0.992.
Under `C#CCN(C)CCCOc1ccc(Cl)cc1Cl` [Clorgyline hydrochloride] (20 µM) stands 0.97.
With `Cc1cc(-c2ccccc2)nnc1NCCN1CCOCC1` [Minaprine dihydrochloride] (20 µM), the growth amounted to 1.16.
For `c1ccc(CNc2ncnc3nc[nH]c23)cc1` [Aminopurine, 6-benzyl] (20 µM), the growth worked out at 0.966.
Consider `COc1cccc(N(C)C(=S)Oc2ccc3c(c2)CCCC3)n1` [Liranaftate] (20 µM), for which the growth was 0.941.
As to `C=CCOc1ccccc1OCC(O)CNC(C)C` (centres undefined) [Oxprenolol hydrochloride] (20 µM), the growth was 0.945.
For `C[C@@H](O[C@H]1OCCN(Cc2n[nH]c(=O)[nH]2)[C@H]1c1ccc(F)cc1)c1cc(C(F)(F)F)cc(C(F)(F)F)c1` [Aprepitant] (20 µM), the growth was 1.2.
Turning to `CCOc1ccc(Cc2nccc3cc(OCC)c(OCC)cc23)cc1OCC` [Ethaverine hydrochloride] (20 µM), the growth amounted to 1.05.
In the case of `O=C(CCCCC(=O)Nc1c(I)cc(I)c(C(=O)O)c1I)Nc1c(I)cc(I)c(C(=O)O)c1I` [Iodipamide] (20 µM), the growth stood at 0.98.
As to `NC(=O)c1cnccn1` [Pyrazinamide] (20 µM), the growth turned out to be 1.12.
Take `CCN(CC)CCOC(=O)c1ccc(N)cc1` [Procaine hydrochloride] (20 µM): the growth stood at 1.23.
Under `CCCCC(CC)CNC(=N)NC(=N)NCCCCCCNC(=N)NC(=N)NCC(CC)CCCC` (centres undefined) [Alexidine dihydrochloride] (20 µM) stands 0.624.
Turning to `Cc1onc(-c2ccccc2)c1C(=O)N[C@@H]1C(=O)N2[C@@H]1SC(C)(C)[C@@H]2C(=O)O` [Oxacillin sodium] (20 µM), the growth worked out at 0.
On to `CC(=O)N[C@@H](CC(C)C)C(=O)O` [N-Acetyl-L-leucine] (20 µM), for which the growth was 1.
As to `CC(C)CN(C[C@@H](O)[C@H](Cc1ccccc1)NC(=O)O[C@H]1CO[C@H]2OCC[C@H]21)S(=O)(=O)c1ccc(N)cc1` [Darunavir] (20 µM), the growth is 0.966.
In the case of `CN1CCc2cccc3c2[C@H]1Cc1ccc(O)c(O)c1-3` [R(-) Apomorphine hydrochloride hemihydrate] (20 µM), the growth was found to be 1.17.
Turning to `CC(=O)OCC(=O)[C@@]1(O)[C@H](C)C[C@H]2[C@@H]3CCC4=CC(=O)C=C[C@]4(C)[C@@]3(F)[C@@H](O)C[C@@]21C` [Dexamethasone acetate] (20 µM), the growth is 0.878.
Regarding `CN(C)CCC(c1ccc(Br)cc1)c1ccccn1` (centres undefined) [Brompheniramine maleate] (20 µM), the growth came to 1.17.
With `C#C[C@]1(O)CC[C@H]2[C@@H]3CCC4=C(CCC(=O)C4)[C@H]3CC[C@@]21C` [Norethynodrel] (20 µM), the growth was 1.02.
Under `CN1CCN(CCCN2c3ccccc3Sc3ccc(S(=O)(=O)N(C)C)cc32)CC1` [Thioproperazine dimesylate] (20 µM) stands 1.15; under `CCN1/C(=C/C=C/C=C/c2sc3ccccc3[n+]2CC)Sc2ccccc21` [Dithiazanine iodide] (20 µM), 1.24; under `O=C(O)/C=C/c1ccc(Cn2ccnc2)cc1` [Ozagrel hydrochloride] (20 µM), 0.975.
Then `C=CCOc1ccc(CC(=O)O)cc1Cl` [Alclofenac] (20 µM), with 1; and `CCCCc1nc(Cl)c(CO)n1Cc1ccc(-c2ccccc2-c2nnn[nH]2)cc1` [Losartan] (20 µM), with 0.99.

For the origin of these results see the supplement of paper PMC12494721.
